Each structure is given as a SMILES string. In all, about 420,000 compounds went through this assay and about 64,000 (15%) were called active. Not shown: some 27% with an inconclusive outcome. Not all results are given here. A number with no mark means an inactive call. The call rests on the fitted dose curve; in most records, active means well fitted inhibition curve with a large enough effect; inconclusive means small, poorly fitted or top-dose-only effect; inactive means flat fitted curve, though single readings scatter.
On the % scale 0 is the no-effect control and ±100 the full control effect; potency means the concentration at half of the fitted maximal effect.

The test can be described thus: qHTS for Inhibitors of human tyrosyl-DNA phosphodiesterase 1 (TDP1): qHTS in cells in absence of CPT. Further: nearly all actives have a fitted effect of over 55% in size. Particulars: DT40 Tdp1-/- hTDP1 cells, no CPT, ATP luminescence, 48 h; activity change, negative = growth inhibition: at 46.2 µM (top of the series). Put shortly: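 Stably hTDP1-transfected Tdp1-null chicken DT40 cells were treated with library compounds minus camptothecin and grown for at least 48 hr at 37 °C, after which cellular ATP was quantified by luminescence.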
On the technique in general: qHTS replaces the single test concentration by a dilution series.
On to `CCOc1ccc(NC(=O)CN(C)C(=O)CCSc2ccc(F)cc2)cc1OCC`, for which the “activity change, negative = growth inhibition” value is -17.2%. As for `Cc1cc(NC(=O)CSc2nc(C(C)C)nc3sc4c(c23)CCC(C)C4)no1` (stereo not given), the Potency is 23.1 µM (active).

With `Cc1cccc(OCCC(=O)Nc2ccccc2C(N)=O)c1`, the Potency was 11.6 µM (active). Consider `COc1nc(N(C)C)nc(N2CC(=O)N(CCNS(=O)(=O)c3ccc(C)cc3)C2=N)n1`, for which the “activity change, negative = growth inhibition” value was -15.3%. `CCO/C=C1\C(=O)N(c2ccc(OCC)cc2)C(=O)c2ccccc21`: the “activity change, negative = growth inhibition” value was -1.17%. Take `C=CC[C@@H](CC(=O)NCCO)C(=O)N[C@H](C)COC(=O)[C@@H](CC=C)CC(=O)OC(C)(C)C`: the “activity change, negative = growth inhibition” value is -7.37%.

Regarding `CCOC(=O)C1CCN(c2ncnc3c2c(-c2ccccc2)cn3-c2cccc(C)c2)CC1`, the Potency was 23.1 µM (active). Still for that read-out and setting: the value for `CCOc1ccc(N(Cc2ccccc2)C(=O)c2nc(SCC)ncc2Cl)cc1` was 6.51 µM (active). On to `CCCC(=O)N1CCC1(C)C(=O)NCc1ccc(SC)cc1` (stereo not given), for which the “activity change, negative = growth inhibition” value is -13.7%. On the same count and under the same terms, in the case of `CC(C)(C)C(=O)CSc1ccc(S(=O)(=O)N2CCCC2)cn1` it was -12%. On to `CC1(c2cccc(N)c2)OCCO1`, for which the “activity change, negative = growth inhibition” value was 1.06%. For the compound `COc1ccc(OC)c(NC(=O)CN2CCN(C(=O)c3ccco3)CC2)c1`, the “activity change, negative = growth inhibition” value was -22.3%. Still for that read-out and setting: in the case of `COc1ccccc1NC(=O)c1cc(N2C(=O)C3C4CCC(C4)C3C2=O)ccc1Cl` (stereo not given) it was 3.87%.

For `COc1ccc(OC)c(NC(=O)CN2CCCN(Cc3cc(C)ccc3C)S2(=O)=O)c1`, the Potency was 18.4 µM (active). Consider `O=C(CN1CCCC1)N1CCN(c2ccccc2)CC1`, for which the “activity change, negative = growth inhibition” value was 4.2%. As to `O=C1Oc2ccccc2C(=O)/C1=C/c1ccccc1O`, the Potency is 8.2 µM (active). `CCS(=O)(=O)N1CCC(C(=O)N2CCN(c3ccccc3)CC2)CC1`: the “activity change, negative = growth inhibition” value is -3.39%. Same read-out and setting: the value for `CCN1CCN(Cc2c(O)ccc3c(=O)c(-c4ccc(OC)c(OC)c4)c(C(F)(F)F)oc23)CC1` was -17.6%; that for `CC(C)(C)NC(=O)NC(=O)COC(=O)C1c2ccccc2Oc2ccccc21` was -11.4%; that for `Cc1cc(-c2ccc(S(=O)(=O)N3CCc4ccccc4C3)s2)on1` was -11.1%. Regarding `COc1ccc(C(=O)COC(=O)c2ccc([N+](=O)[O-])s2)cc1OC`, the “activity change, negative = growth inhibition” value is -8.4%. Take `COc1cccc(-n2ccn(CC(=O)NCc3ccc(C)cc3)c(=O)c2=O)c1`: the Potency result is “inactive”. `NC(=O)C1CC(=O)N(c2ccc(OCC(=O)NCc3ccccc3)cc2)C1` (stereo not given): the “activity change, negative = growth inhibition” value was 0.0429%. On the same count and under the same terms, the value for `CC(=O)c1nn(-c2ccccc2)c(=Nc2ccccc2)cc1C` was -19.2%; that for `COc1ccc(CCNC(=O)CN(C)S(=O)(=O)c2ccc3nc(C)sc3c2)cc1OC` was -11.5%; that for `COC(=O)COc1ccc(C2NC(=O)NC(C)=C2C(=O)NCc2ccccc2)cc1OC` (stereo not given) was 7.11%. Same read-out and setting: in the case of `O=C(Cn1cnc2cc([N+](=O)[O-])ccc2c1=O)NC(=O)NCc1ccccc1` it was 0.964%; in that of `CC(=O)c1ccc(NS(=O)(=O)c2ccc(-c3cc(C)no3)s2)cc1`, -26.9%. On to `O=C(CCC(=O)Nc1ccccc1)N/N=C/c1ccccc1F`, for which the “activity change, negative = growth inhibition” value was 0.37%. The same measure, in the same setting: the value for `Cc1cc(Nc2ccccc2)n(C(=O)c2ccc(N)cc2)n1` was -5.11%; that for `O=C1NCC(Nc2ccccc2)C(=O)N1` (stereo not given) was 12.2%; that for `CC(=O)Nc1ccc(S(=O)(=O)N2CCC(C(=O)NC3CC3)CC2)cc1` was 15.7%. As to `CCN(CC)c1ccc([N+](=O)[O-])cc1C(=O)O`, the “activity change, negative = growth inhibition” value was -14.5%. `CCc1ccccc1N(CC(=O)NCCSCc1ccco1)S(C)(=O)=O`: the “activity change, negative = growth inhibition” value is -5.54%. Take `Cc1ccc(S(=O)(=O)NCC(=O)OCC(=O)N2CCc3ccccc32)cc1`: the “activity change, negative = growth inhibition” value was -22.6%. On the same count and under the same terms, in the case of `O=C(OCC(O)C(O)COC(=O)c1ccccc1)c1ccccc1` (stereo not given) it was -8.97%. Still for that read-out and setting: in the case of `CC(C)c1cc(C(=O)O)n[nH]1` it was -6.63%. On to `Cc1ccccc1NC(=O)CSc1nc2ccc(Nc3nc(N4CCOCC4)nc(N4CCOCC4)n3)cc2s1`, for which the Potency is 14.6 µM (active). As for `CC(C)CCN(C(=O)Nc1ccc(Cl)c(Cl)c1)C(C)c1cccs1` (stereo not given), the Potency was 18.4 µM (active).

With `NC(=O)C1CCN(C(=O)COc2cccc3cccnc23)CC1`, the “activity change, negative = growth inhibition” value was 1.62%. On the same count and under the same terms, in the case of `COc1ccc(CNC(=O)CN2C(=O)NC3(CCCc4sccc43)C2=O)cc1` (stereo not given) it was -2.19%. Same read-out and setting: in the case of `Cc1ccc(Cn2c(C)c(C(=O)NCc3ccccc3C(F)(F)F)sc2=O)cc1` it was -16.5%. `O=C(OCCOCn1cc(Br)c(=O)[nH]c1=O)c1ccccc1`: the “activity change, negative = growth inhibition” value is -9.32%. Regarding `Cn1c(=O)c(CCc2ccccc2)nc2cnc(Nc3ccccc3)nc21`, the “activity change, negative = growth inhibition” value is 14.5%. Same read-out and setting: the value for `Cc1[nH]c2ccccc2c1/C=N/NC(=O)CNC(=O)c1ccc2c(c1)OCO2` was -24.4%; that for `Cc1cc(N)n(-c2ccc(S(=O)(=O)N3CCCC3)cc2[N+](=O)[O-])n1` was 0.143%. Still for that read-out and setting: the value for `COc1ccccc1NC(=O)/C=C/C(=O)O` was 15%. Same read-out and setting: in the case of `CCOc1ccc(NC(=O)CN(C)C(=O)c2c(C)noc2C)cc1OCC` it was -7.57%; in that of `CCOC(=O)c1cn(Cc2cccc(C)c2)nn1`, -21.4%. On to `COc1ccc(CCN(C)C(=O)C2CCCN(Cc3ccc(OC)c(OC)c3)C2)cc1OC` (stereo not given), for which the “activity change, negative = growth inhibition” value is -13.7%.

The values are drawn from PubChem BioAssay AID686978 (National Center for Advancing Translational Sciences (NCATS), 2013).
